Assay results from PubChem BioAssay (Tox21).
Results filed as inconclusive are left out. Active and inactive are the calls of the source. Unless noted, calls follow the shape of the dose curve; as a rule, active = well fitted curve in the direction sought with a large enough effect in the repeat runs; inconclusive = weak or mixed curves; inactive = no such curve, though single readings can be large; an effect the other way counts as inactive or inconclusive.

Tests used:
[1] = qHTS assay to identify small molecule antagonists of the thyroid receptor (TR) signaling pathway - cell viability counter screen (AID 743064); also: nearly all actives have a fitted effect of over 50% in size
How it was run: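 Fluorescence from CellTiter-Fluor, added after 23.5 h exposure at 37 °C, reported viability of GH3.TRE-Luc cells co-treated with compound and 1 nM T3. Measured in the same wells as the luciferase TR readout.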

[2] = qHTS assay to identify small molecule antagonists of the thyroid receptor (TR) signaling pathway (AID 743065); also: series mostly up to about 70 µM; nearly all actives have a fitted effect of over 55% in size
How it was run: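 GH3.TRE-Luc rat pituitary cells carrying two TR response elements driving luciferase were plated for 4 h, given compound plus 1 nM T3 (final), and incubated 23.5 h at 37 C. ONE-Glo luminescence measured reporter inhibition; CellTiter-Fluor fluorescence tracked cytotoxicity.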

[3] = test system: thyroid hormone receptor (rat, GH3 cells); assay: qHTS assay to identify small molecule agonists of the thyroid receptor (TR) signaling pathway (AID 743066; calls by dose curve)
[4] = molecular target: Estrogen receptor (Homo sapiens) (UniProt P03372); assay: qHTS assay to identify small molecule antagonists of the estrogen receptor alpha (ER-alpha) signaling pathway (AID 743069; active = well fitted curve in the direction sought with a large enough effect in the signal ratio in the repeat runs, not every such curve was filed as active; the % refers to the signal ratio)
Sequence of Estrogen receptor (Homo sapiens) (P03372 whole entry, looked up): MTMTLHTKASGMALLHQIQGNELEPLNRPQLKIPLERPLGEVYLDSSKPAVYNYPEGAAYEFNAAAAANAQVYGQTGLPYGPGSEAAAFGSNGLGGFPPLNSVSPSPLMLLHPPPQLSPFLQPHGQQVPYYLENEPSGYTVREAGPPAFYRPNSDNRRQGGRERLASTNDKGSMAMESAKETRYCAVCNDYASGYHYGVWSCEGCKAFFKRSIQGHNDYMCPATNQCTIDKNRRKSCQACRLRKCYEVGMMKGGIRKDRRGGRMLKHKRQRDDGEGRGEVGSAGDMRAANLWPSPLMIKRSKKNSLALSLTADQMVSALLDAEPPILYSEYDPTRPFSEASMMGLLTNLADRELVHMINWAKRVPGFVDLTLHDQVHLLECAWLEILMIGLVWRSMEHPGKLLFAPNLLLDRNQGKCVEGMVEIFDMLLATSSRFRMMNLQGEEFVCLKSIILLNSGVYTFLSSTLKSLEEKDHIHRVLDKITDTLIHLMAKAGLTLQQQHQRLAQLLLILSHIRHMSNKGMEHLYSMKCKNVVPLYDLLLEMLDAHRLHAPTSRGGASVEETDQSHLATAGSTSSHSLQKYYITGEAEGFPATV
How it was run: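 Estradiol-stimulated ER-alpha-UAS-bla HEK293 cells, 18 hr compound exposure at 37C. LiveBLAzer B/G substrate, 2 hr RT, fluorescence read.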

[5] = qHTS assay to identify small molecule antagonists of the estrogen receptor alpha (ER-alpha) signaling pathway - cell viability counter screen (AID 743074; calls by dose curve;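 also: HEK293 cells carrying ER-alpha-UAS-bla reporter stimulated with 17beta-estradiol; nearly all actives have a fitted effect of over 45% in size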)
[6] = molecular target: Estrogen receptor (Homo sapiens) (UniProt P03372); assay: qHTS assay to identify small molecule agonists of the estrogen receptor alpha (ER-alpha) signaling pathway (AID 743075; calls by dose curve;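 also: HEK293 GripTite cells with ER-alpha and UAS-driven beta-lactamase reporter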)
[7] = molecular target: Estrogen receptor (Homo sapiens) (UniProt P03372); assay: qHTS assay to identify small molecule agonists of the estrogen receptor alpha (ER-alpha) signaling pathway using the BG1 cell line (AID 743079); also: nearly all actives have a fitted effect of over 20% in size; also: potency is read from the fitted curve at half-maximal effect
[8] = qHTS assay to identify small molecule antagonists of the estrogen receptor alpha (ER-alpha) signaling pathway using the BG1 cell line (AID 743080; calls by dose curve;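 also: BG1 cells stimulated with 17beta-estradiol alongside compound; series mostly up to about 70 µM; nearly all actives have a fitted effect of over 25% in size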)
How it was run: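 Readout is ONE-Glo luminescence, taken 30 min at room temperature after reagent addition, preceded by a CellTiter-Fluor viability read; BG1-Luc-4E2 cells had received compound and 17beta-estradiol for 21.5 h at 37 C.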

[9] = qHTS assay to identify small molecule antagonists of the estrogen receptor alpha (ER-alpha) signaling pathway using the BG1 cell line - cell viability counter screen (AID 743081);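 also: compound given together with 17beta-estradiol as the ER stimulus; series mostly up to about 70 µM; nearly all actives have a fitted effect of over 45% in size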
Aromatase (Homo sapiens) = Aromatase (Homo sapiens) (UniProt P11511); assay: qHTS assay to identify aromatase inhibitors (AID 743083); also: series mostly up to about 70 µM; nearly all actives have a fitted effect of over 55% in size
Sequence of Aromatase (Homo sapiens) (P11511 whole entry, looked up): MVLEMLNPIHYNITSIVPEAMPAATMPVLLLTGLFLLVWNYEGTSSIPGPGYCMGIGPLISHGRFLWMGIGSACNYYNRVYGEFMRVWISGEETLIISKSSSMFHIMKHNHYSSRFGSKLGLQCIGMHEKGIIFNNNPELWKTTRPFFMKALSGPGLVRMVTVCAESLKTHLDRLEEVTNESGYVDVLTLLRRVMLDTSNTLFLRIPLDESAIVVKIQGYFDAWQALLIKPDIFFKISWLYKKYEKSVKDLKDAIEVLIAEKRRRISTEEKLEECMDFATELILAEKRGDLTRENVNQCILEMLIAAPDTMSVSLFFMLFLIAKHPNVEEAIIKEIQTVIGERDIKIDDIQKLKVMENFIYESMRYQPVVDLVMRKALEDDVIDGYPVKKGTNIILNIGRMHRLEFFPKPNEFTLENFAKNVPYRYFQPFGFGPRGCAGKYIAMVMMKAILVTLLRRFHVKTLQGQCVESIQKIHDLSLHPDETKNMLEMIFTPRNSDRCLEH

[10] = qHTS assay to identify aromatase inhibitors - cell viability counter screen (AID 743084);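 also: cells stimulated with testosterone during compound exposure; nearly all actives have a fitted effect of over 55% in size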
[11] = molecular target: Aryl hydrocarbon receptor (Homo sapiens) (UniProt P35869); assay: qHTS assay to identify small molecule that activate the aryl hydrocarbon receptor (AhR) signaling pathway (AID 743085);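 also: HG2L7.5c1 human HepG2 liver cells with stably integrated DRE-driven firefly reporter; series mostly up to about 70 µM; nearly all actives have a fitted effect of over 15% in size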
Sequence of Aryl hydrocarbon receptor (Homo sapiens) (P35869 whole entry, looked up): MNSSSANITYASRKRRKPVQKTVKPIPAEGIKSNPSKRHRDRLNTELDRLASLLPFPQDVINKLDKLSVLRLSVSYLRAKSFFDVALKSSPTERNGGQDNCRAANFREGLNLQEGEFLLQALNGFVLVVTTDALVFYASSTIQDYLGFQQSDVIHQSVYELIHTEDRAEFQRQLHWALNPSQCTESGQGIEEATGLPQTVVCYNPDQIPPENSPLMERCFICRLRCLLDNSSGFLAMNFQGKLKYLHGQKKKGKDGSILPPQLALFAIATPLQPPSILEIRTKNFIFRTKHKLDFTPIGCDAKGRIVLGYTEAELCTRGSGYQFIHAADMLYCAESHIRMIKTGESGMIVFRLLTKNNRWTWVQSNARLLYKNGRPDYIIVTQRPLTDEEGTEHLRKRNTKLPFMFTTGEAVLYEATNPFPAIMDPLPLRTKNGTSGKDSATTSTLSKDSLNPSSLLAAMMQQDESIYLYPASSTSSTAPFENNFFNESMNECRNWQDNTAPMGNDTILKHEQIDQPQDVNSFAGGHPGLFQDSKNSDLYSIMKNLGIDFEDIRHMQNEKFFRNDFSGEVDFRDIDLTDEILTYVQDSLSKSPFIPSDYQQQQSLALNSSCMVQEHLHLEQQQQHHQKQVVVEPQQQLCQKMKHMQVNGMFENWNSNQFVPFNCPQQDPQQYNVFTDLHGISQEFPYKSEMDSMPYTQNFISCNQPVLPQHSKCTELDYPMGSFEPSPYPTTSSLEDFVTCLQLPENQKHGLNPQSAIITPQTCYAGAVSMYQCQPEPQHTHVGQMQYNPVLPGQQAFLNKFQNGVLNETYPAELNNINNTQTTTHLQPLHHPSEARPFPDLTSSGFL
How it was run: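 Cell line HG2L7.5c1 (human hepatoma, 20× DRE-luc). Plated, 5 h 37C, compound/DMSO added, 24 h 37C. CellTiter-Fluor 30 min 37C → fluorescence; then ONE-Glo 30 min RT → luminescence.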

[12] = qHTS assay to identify small molecule that activate the aryl hydrocarbon receptor (AhR) signaling pathway - cell viability counter screen (AID 743086);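 also: HepG2 liver cells carrying the AhR DRE luciferase reporter; series mostly up to about 70 µM; nearly all actives have a fitted effect of over 45% in size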
How it was run: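 HepG2-AhR-luc (HG2L7.5c1) cells, 4000/well, were preincubated 5 h at 37C, exposed to compound in qHTS format for 24 hr at 37C, then given CellTiter-Fluor for 30 min; viability was read as fluorescence in the reporter wells.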

[13] = molecular target: Peroxisome proliferator-activated receptor gamma (Homo sapiens) (UniProt P37231); assay: qHTS assay to identify small molecule agonists of the peroxisome proliferator-activated receptor gamma (PPARg) signaling pathway (AID 743094; active = well fitted activation curve with a large enough effect in the signal ratio in the repeat runs, not every such curve was filed as active; the % refers to the signal ratio)
Sequence of Peroxisome proliferator-activated receptor gamma (Homo sapiens) (P37231 whole entry, looked up): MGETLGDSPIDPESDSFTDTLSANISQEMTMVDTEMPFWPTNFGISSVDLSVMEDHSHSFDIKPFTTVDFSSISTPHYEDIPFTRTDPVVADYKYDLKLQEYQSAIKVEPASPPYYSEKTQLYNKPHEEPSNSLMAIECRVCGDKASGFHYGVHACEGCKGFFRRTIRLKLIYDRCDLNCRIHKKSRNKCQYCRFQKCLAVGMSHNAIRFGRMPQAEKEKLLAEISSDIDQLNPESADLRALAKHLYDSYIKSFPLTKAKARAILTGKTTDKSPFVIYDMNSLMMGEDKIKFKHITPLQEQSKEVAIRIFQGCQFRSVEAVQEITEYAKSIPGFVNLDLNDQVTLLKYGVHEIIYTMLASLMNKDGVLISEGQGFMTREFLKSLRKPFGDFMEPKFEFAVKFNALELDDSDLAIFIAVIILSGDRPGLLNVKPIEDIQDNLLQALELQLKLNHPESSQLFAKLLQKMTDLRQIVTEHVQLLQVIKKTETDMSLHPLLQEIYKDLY
How it was run: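 Following 5 h plating at 37C, PPARg-bla HEK293H cells receive compound or DMSO for 17 h; fluorescence intensity is recorded after LiveBLAzer B/G loading for 1 h at room temperature.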

[14] = molecular target: Peroxisome proliferator-activated receptor gamma (Homo sapiens) (UniProt P37231); assay: qHTS assay to identify small molecule antagonists of the peroxisome proliferator-activated receptor gamma (PPARg) signaling pathway (AID 743191; calls by dose curve; also: series mostly up to about 63 µM; nearly all actives have a fitted effect of over 30% in size)
How it was run: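 GeneBLAzer PPARg UAS-bla HEK293H cells carrying a UAS-driven beta-lactamase reporter were plated at 3000 cells/well, preincubated 5 h at 37C, then given compound for 17 h at 37C; LiveBLAzer B/G FRET substrate was read after 1 h at room temperature.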

[15] = qHTS assay to identify small molecule antagonists of the peroxisome proliferator-activated receptor gamma (PPARg) signaling pathway - cell viability counter screen (AID 743194); also: nearly all actives have a fitted effect of over 55% in size
How it was run: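 PPARg-UAS-bla HEK293H cells were plated, rested 5 h at 37 C, then treated with compounds plus rosiglitazone (50 nM final) for 17 h at 37 C; viability was then read by CellTiter-Glo luminescence after 30 min at room temperature.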

[16] = qHTS assay for small molecule agonists of the antioxidant response element (ARE) signaling pathway (AID 743202; active = well fitted activation curve with a large enough effect in the signal ratio in the repeat runs, not every such curve was filed as active; the % refers to the signal ratio)
How it was run: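 Compounds delivered in DMSO to ARE-bla HepG2 cells (2,000 cells/well, pre-incubated 5 h) and left 16 h at 37 C. LiveBLAzer B/G FRET substrate then added for 2 h at RT before fluorescence reading.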

[17] = qHTS assay for small molecule agonists of the antioxidant response element (ARE) signaling pathway - cell viability counter screen (AID 743203; calls by dose curve; also: nearly all actives have a fitted effect of over 55% in size)
How it was run: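 Compounds in DMSO were pinned onto ARE-bla HepG2 cells plated 5 hrs earlier at 2,000 cells/well. Sixteen hours later at 37C/5% CO2, CellTiter-Glo was added and luminescence measured after 30 min at room temperature.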

[18] = qHTS assay for small molecule activators of the heat shock response signaling pathway - cell viability counter screen (AID 743209); also: nearly all actives have a fitted effect of over 50% in size
How it was run: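 Counter screen for cytotoxicity in HeLa HSE-bla reporter cells. Treatment was 5 h at 37 C; viability was detected by luminescent ATP assay (CellTiter-Glo) in the same wells as the beta-lactamase read.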

[19] = qHTS assay for small molecule activators of the heat shock response signaling pathway (AID 743210; active = well fitted activation curve with a large enough effect in the signal ratio in the repeat runs, with a control signal flat, not every such curve was filed as active; the % refers to the signal ratio;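 also: HeLa cells with beta-lactamase reporter driven by heat shock elements; series mostly up to about 63 µM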)
How it was run: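 Reporter gene assay: HeLa cells stably bearing an HSE-bla construct, compound treatment 5 h at 37 C, LiveBLAzer substrate 2.5 h at RT, fluorescence intensity.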
% is scaled to controls: 0 for no effect and ±100 for the full control effect.

CCCO
inactive: Potency [1] | Potency [2] | Potency [3] | Potency [4] | Potency [5] | Potency [6] | Potency [7] | outcome [8] | outcome [9] | outcome (Aromatase (Homo sapiens)) | Potency [10] | Potency [11] | Potency [12] | outcome [13] | Potency [14] | outcome [15] | Potency [16] | outcome [17] | outcome [18] | outcome [19]

CCCCCCCCCCCCCC(=O)OC
inactive: Potency [1] | Potency [2] | Potency [3] | Potency [4] | Potency [5] | Potency [6] | Potency [7] | outcome [8] | outcome [9] | outcome (Aromatase (Homo sapiens)) | Potency [10] | Potency [11] | Potency [12] | outcome [13] | Potency [14] | outcome [15] | Potency [16] | outcome [17] | outcome [18] | outcome [19]

CN(C)CCOCCN(C)CCO
inactive: Potency [1] | Potency [2] | Potency [3] | Potency [4] | Potency [5] | Potency [6] | Potency [7] | outcome [8] | outcome [9] | outcome (Aromatase (Homo sapiens)) | Potency [10] | Potency [11] | Potency [12] | outcome [13] | Potency [14] | outcome [15] | Potency [16] | outcome [17] | outcome [18] | outcome [19]

CO[Si](CCCS)(OC)OC
inactive: Potency [1] | Potency [2] | Potency [3] | Potency [4] | Potency [5] | Potency [6] | Potency [7] | outcome [8] | outcome [9] | outcome (Aromatase (Homo sapiens)) | Potency [10] | Potency [11] | Potency [12] | outcome [13] | Potency [14] | outcome [15] | outcome [17] | outcome [18]

C1=C\CC/C=C\CC/1
inactive: Potency [1] | Potency [2] | Potency [3] | Potency [4] | Potency [5] | Potency [6] | Potency [7] | outcome [8] | outcome [9] | outcome (Aromatase (Homo sapiens)) | Potency [10] | Potency [11] | Potency [12] | outcome [13] | Potency [14] | outcome [15] | Potency [16] | outcome [17] | outcome [18] | outcome [19]

NS(=O)(=O)c1ccc(Cl)c(S(N)(=O)=O)c1
inactive: Potency [1] | Potency [2] | Potency [3] | Potency [4] | Potency [5] | Potency [6] | Potency [7] | outcome [8] | outcome [9] | outcome (Aromatase (Homo sapiens)) | Potency [10] | Potency [11] | Potency [12] | outcome [13] | Potency [14] | outcome [15] | outcome [17] | outcome [18] | outcome [19]

FC(F)(F)/C(=N\OCC1OCCO1)c1ccc(Cl)cc1
inactive: Potency [1] | Potency [2] | Potency [3] | Potency [4] | Potency [5] | Potency [6] | Potency [7] | outcome [8] | outcome [9] | outcome (Aromatase (Homo sapiens)) | Potency [10] | Potency [11] | Potency [12] | outcome [13] | Potency [14] | outcome [15] | Potency [16] | outcome [18] | outcome [19]

CCC1COC(=O)O1 (centres undefined)
inactive: Potency [1] | Potency [2] | Potency [3] | Potency [4] | Potency [5] | Potency [6] | Potency [7] | outcome [8] | outcome [9] | outcome (Aromatase (Homo sapiens)) | Potency [10] | Potency [11] | Potency [12] | outcome [13] | Potency [14] | outcome [15] | Potency [16] | outcome [17] | outcome [18] | outcome [19]

O=c1[nH]c(=O)c2[nH]c(=O)[nH]c2[nH]1
inactive: Potency [1] | Potency [2] | Potency [3] | Potency [4] | Potency [5] | Potency [6] | Potency [7] | outcome [8] | outcome [9] | outcome (Aromatase (Homo sapiens)) | Potency [10] | Potency [11] | Potency [12] | outcome [13] | ratio activity, negative = inhibition [14] -6.65% [at 13.2 µM] | activity change, negative = cytotoxicity [15] -35.1% [at 13.2 µM] | activation [16] 2.83% [at 8.36 µM] | viability change, negative = cytotoxic [17] 8.26% [at 8.36 µM] | activity change, negative = cytotoxicity [18] -0.886% [at 13.2 µM] | activation [19] -0.669% [at 13.2 µM]

C=CCOCC(O)CCl (centres undefined)
inactive: Potency [1] | Potency [2] | Potency [3] | Potency [4] | Potency [5] | Potency [6] | Potency [7] | outcome [8] | outcome [9] | outcome (Aromatase (Homo sapiens)) | Potency [10] | Potency [11] | Potency [12] | outcome [13] | Potency [14] | outcome [15] | outcome [17] | outcome [18]

CCCCC(CC)COC(=O)c1ccccc1 (centres undefined)
inactive: Potency [1] | Potency [2] | Potency [3] | Potency [4] | Potency [5] | Potency [6] | Potency [7] | outcome [8] | outcome [9] | outcome (Aromatase (Homo sapiens)) | Potency [10] | Potency [11] | Potency [12] | outcome [13] | Potency [14] | outcome [15] | Potency [16] | outcome [18] | outcome [19]

NC(=O)NC(=O)Cc1ccccc1
active: Potency [7] 33.5 µM
inactive: Potency [1] | Potency [2] | Potency [3] | Potency [4] | Potency [5] | Potency [6] | outcome [8] | outcome [9] | outcome (Aromatase (Homo sapiens)) | Potency [10] | Potency [11] | Potency [12] | outcome [13] | Potency [14] | outcome [15] | Potency [16] | outcome [18] | outcome [19]

Cc1nc([N+](=O)[O-])cn1-c1ccc([N+](=O)[O-])cc1
inactive: Potency [1] | Potency [2] | Potency [3] | Potency [4] | Potency [5] | Potency [6] | Potency [7] | outcome [8] | outcome [9] | outcome (Aromatase (Homo sapiens)) | Potency [10] | Potency [11] | Potency [12] | outcome [13] | Potency [14] | outcome [15] | Potency [16] | outcome [17] | outcome [18]

CNC(=O)NC
inactive: Potency [1] | Potency [2] | Potency [3] | Potency [4] | Potency [5] | Potency [6] | Potency [7] | outcome [8] | outcome [9] | outcome (Aromatase (Homo sapiens)) | Potency [10] | Potency [11] | Potency [12] | outcome [13] | Potency [14] | outcome [15] | Potency [16] | outcome [17] | outcome [18]

C[C@H](CCC(=O)O)[C@H]1CC[C@H]2[C@@H]3[C@H](O)C[C@@H]4C[C@H](O)CC[C@]4(C)[C@H]3C[C@H](O)[C@]12C
inactive: Potency [1] | Potency [2] | Potency [3] | Potency [4] | Potency [5] | Potency [6] | Potency [7] | outcome [8] | outcome [9] | outcome (Aromatase (Homo sapiens)) | Potency [10] | Potency [11] | Potency [12] | outcome [13] | Potency [14] | outcome [15] | Potency [16] | outcome [17] | outcome [18]
